Out of some 340,000 compounds screened, about 210 (0.062%) were called active. No stated cut-off is given here; in the data, active means inhibition above about 30% (passing the limit was not always enough); inconclusive means no clear call, values can overlap the other calls. For the sample, actives were picked, then their nearest neighbours and some compounds at random.
The compounds below were run on PvdQ acylase [Pseudomonas aeruginosa LESB58] (assay: P. aeruginosa PvdQ acylase inhibitors, primary screen, biochemical, fluorescence, plate reader and imaging, single point (AID 488965;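 further: 0% = vehicle neutral wells and 100% = reference inhibitor wells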)). Details: purified PvdQ acylase, at 10 µM, stronger effect = higher value.
In the case of `CN1CCN(CC(O)COCc2ccc3c(c2)OCO3)CC1` (stereo unspecified), the inhibition is reported as 13.9% (inactive). With `COC(=O)c1c(NC(=O)CN2C(=O)NC(CCc3ccccc3)C2=O)sc2c1CCCCC2` (stereo unspecified) the inhibition was 2.45% (inactive). For `COc1ccc(/C(N)=N/OC(=O)CCCc2ccccc2)cc1`, the inhibition was 12.9% (inactive). `OCCn1c(-c2ccccc2)csc1=Nc1ccccc1` was tested, and the inhibition was -14.6% (inactive). For `O=C1C=C(c2cccc(Cl)c2O)C[C@@H](c2ccc(F)cc2)C1`, the inhibition was -5.55% (inactive). `CN1CCN(Cc2c(C(=O)N3CCc4ccccc4C3)nc3ccc(Cl)cn23)CC1` was tested, and the inhibition was 9.88% (inactive). `COc1ccc(-c2ocnc2C(=O)Nc2ccc3c(c2)CCC3)cc1` was tested, and the inhibition was 0.782% (inactive). With `CCNC(=O)N1CCCC(C(=O)c2ccc(-c3ccccc3)cc2)C1` (stereo unspecified) the inhibition was -11% (inactive). In the case of `O=C(CNC(=O)OCc1ccccc1)NC1CCCCNC1=O` (stereo unspecified), the inhibition is reported as -2.51% (inactive). In the case of `O=C(CN(c1ccccc1)S(=O)(=O)c1ccc(Cl)cc1)Nc1ccccc1C(=O)N1CCCC1`, the inhibition is reported as -7.63% (inactive). With `COc1ccc(OC)c(NC(=O)COC(=O)Cc2ccsc2)c1` the inhibition was 7.79% (inactive). For `CCOC(=O)N1CCN(Cc2nc3ccc([N+](=O)[O-])cc3c(=O)n2-c2cccc(OC)c2)CC1`, the inhibition was -6.54% (inactive). `Cc1oc(-c2ccccc2Cl)[n+]([O-])c1C` was tested, and the inhibition was -3.53% (inactive). With `OC(CNCC1CCCO1)Cn1c2ccc(Br)cc2c2cc(Br)ccc21` (stereo unspecified) the inhibition was -10.5% (inactive). With `CO[C@@H]1[C@@H](OC(N)=O)[C@@H](O)C(Oc2ccc3c(O)c(NC(=O)c4ccc(O)c(CC=C(C)C)c4)c(=O)oc3c2C)OC1(C)C` (stereo partly specified) the inhibition was 3.42% (inactive). For `N#Cc1cc([N+](=O)[O-])ccc1Oc1cccc(/C=N/NC(=O)c2ccc(Cl)cc2)c1`, the inhibition was 65.3% (active). `Cc1ccc(NC(=O)c2nc[nH]c2C(=O)N2CCCCC2)c(C(=O)c2ccccc2)c1` was tested, and the inhibition was 6.08% (inactive). With `O=C(NCCc1ccccc1)C1CCC(Cn2c(=O)c3ccccc3n(Cc3cccnc3)c2=O)CC1` (stereo unspecified) the inhibition was -13.5% (inactive). With `COc1ccc(CCN(C)C(=O)C23CC4CC(CC(Cl)(C4)C2)C3)cc1OC` the inhibition was 0.828% (inactive). With `CCN1CCN(c2ccc([N+](=O)[O-])cc2C(=O)c2ccc(Cl)cc2)CC1` the inhibition was -6.71% (inactive). `O=C1C=C(c2cccc(Cl)c2)C[C@@H](c2ccc(F)cc2)C1` was tested, and the inhibition was 37.3% (active). In the case of `O=C(Nc1ccccc1C(=O)N1CCOCC1)c1ccc(CSc2ccccc2)cc1`, the inhibition is reported as -11.3% (inactive). In the case of `COc1ccccc1NC(=O)C(C)OC(=O)CC1CCCC1` (stereo unspecified), the inhibition is reported as -15.2% (inactive). `CCC1([N+](=O)[O-])COC(c2ccc(C)cc2)OC1` (stereo unspecified) was tested, and the inhibition was -3.75% (inactive). With `O=C(CCCN1C(=O)CSc2ncccc21)N1CCN(c2cccc(C(F)(F)F)c2)CC1` the inhibition was -3.29% (inactive). For `COc1cccc(C2=CC(=O)C[C@H](c3ccc(OC)c(OC)c3)C2)c1`, the inhibition was -0.585% (inactive). `COc1ccc(CNS(=O)(=O)c2ccc(NC(=O)N3CCCCC3)cc2)cc1` was tested, and the inhibition was 1.88% (inactive). In the case of `CCOC(=O)N1CCC(=NNC(N)=O)CC1`, the inhibition is reported as 5.61% (inactive). For `COc1ccc(N(C)C(=O)C2CCN(S(=O)(=O)c3cccc4nsnc34)CC2)cc1`, the inhibition was -10.1% (inactive). `O=C(c1cccs1)C1C(c2ccc(Br)cc2)NC(=S)NC1(O)C(F)(F)F` (stereo unspecified) was tested, and the inhibition was -1.76% (inactive). With `Cc1cc(C)cc(NC(=O)C(c2ccccc2)N2CCN(CC(=O)N3CCCC3)CC2)c1` (stereo unspecified) the inhibition was -12.8% (inactive). For `Cc1ccc(S(=O)(=O)NCCSC(C)(C)C)cc1`, the inhibition was 6.35% (inactive). For `O=C(CCCOc1ccccc1)NCc1ccco1`, the inhibition was -2.34% (inactive). With `COc1cccc(C2=CC(=O)C[C@H](c3ccc(F)cc3)C2)c1OC` the inhibition was -13.7% (inactive). For `COc1cc(OC)cc(-c2cc3ccc(F)cc3cn2)c1`, the inhibition was 8.09% (inactive). In the case of `O=C(Nc1ccc(F)cc1)c1cccnc1N1CCOCC1`, the inhibition is reported as -0.858% (inactive). In the case of `Cc1nc2ccccc2c(=O)n1-c1ccc(F)c(NC(=O)c2cccs2)c1`, the inhibition is reported as 4.62% (inactive). `Cc1ccc(NC(=O)CC2C(=O)N(Cc3ccccc3)C(=S)N2NC(=O)c2cccc(F)c2)c(C)c1` (stereo unspecified) was tested, and the inhibition was 5.2% (inactive). With `Cc1ccc(N(CCC(=O)O)S(=O)(=O)c2cccc(C(F)(F)F)c2)cc1` the inhibition was -8.9% (inactive). For `CC(CNC(=O)Cn1cnc2c(OCc3ccccc3)ncnc21)c1ccccc1` (stereo unspecified), the inhibition was -13.2% (inactive). For `CCc1cccc(NC(=O)CCCN2C(=O)C(c3ccccc3)Oc3cccnc32)c1` (stereo unspecified), the inhibition was -6.79% (inactive). For `O=C(NCc1ccco1)/C(=C/c1cccc([N+](=O)[O-])c1)NC(=O)c1ccco1`, the inhibition was 5.34% (inactive). `CCc1ccc(CNC(=O)C2CCN(c3nnc(C)c4c(C)n(-c5ccc(C)cc5)nc34)CC2)cc1` was tested, and the inhibition was -8.9% (inactive). For `COc1ccccc1C1=CC(=O)C[C@H](c2ccc(F)cc2)C1`, the inhibition was 2.08% (inactive). With `O=C(Nc1ccc(Cl)cc1)c1cccc(OC(=S)N2CCOCC2)c1` the inhibition was -4.62% (inactive). In the case of `CC1(C)Oc2ccc(C(=O)N3CCOCC3)cc2N(CC(=O)Nc2ccccc2)C1=O`, the inhibition is reported as -16.2% (inactive). With `COc1ccc(S(=O)(=O)NCC2CCCN(C(=O)c3occc3C)C2)cc1` (stereo unspecified) the inhibition was -11.7% (inactive). In the case of `COc1ccc(NS(=O)(=O)c2cc(NC(=O)CC(=O)c3ccc([N+](=O)[O-])cc3)ccc2C)cc1`, the inhibition is reported as -17.8% (inactive). In the case of `COc1ccc(-c2cc3ncccc3cn2)cc1`, the inhibition is reported as 48.1% (active). In the case of `O=C(Nn1cnc2ccccc2c1=O)c1ccc([N+](=O)[O-])cc1Cl`, the inhibition is reported as -2.92% (inactive). In the case of `COc1ccc(N(CC(=O)NCC2CCCO2)C(=O)CCC(=O)Nc2nccs2)c(OC)c1` (stereo unspecified), the inhibition is reported as 0.881% (inactive). With `O=C1CC(C(=O)O)NC(=S)N1` (stereo unspecified) the inhibition was -11% (inactive). `CCn1c(SCC(=O)Nc2ccc(OC)c(OC)c2)nnc1-c1c[nH]c2ccccc12` was tested, and the inhibition was -5.34% (inactive). In the case of `COc1ccc(Cn2c(-c3ccc(Cl)cc3)c[n+]3ccccc23)cc1`, the inhibition is reported as -9.83% (inactive). In the case of `COc1ccccc1N1CCN(C(=O)CCS(=O)(=O)c2ccc3c(c2)NC(=O)C(C)S3)CC1` (stereo unspecified), the inhibition is reported as -17.3% (inactive). For `CCOc1cccc(OCCCOc2cccc3cccnc23)c1`, the inhibition was -17.7% (inactive). With `O=C(NCC(=O)N(Cc1cccs1)C(C(=O)NC1CCCCC1)c1ccco1)c1cccs1` (stereo unspecified) the inhibition was -5.29% (inactive). `O=C(COC(=O)/C=C/c1cccs1)NC1CCCCC1` was tested, and the inhibition was -1.95% (inactive). With `CCCC(=O)N1CCN(c2nnc(-c3ccc(C)cc3)c3ccccc23)CC1` the inhibition was -23.6% (inactive). With `Cc1ccccc1N1CC(C(=O)Nc2ccc(S(=O)(=O)N3CCCC3)cc2)CC1=O` (stereo unspecified) the inhibition was -17.2% (inactive). In the case of `CNC[C@H](CC1CCCCC1)NC[C@H](NCCC1CCCC1)[C@H](C)O`, the inhibition is reported as -4.64% (inactive). In the case of `CCCCCCNS(=O)(=O)c1ccccc1Br`, the inhibition is reported as -11.4% (inactive). In the case of `Cc1ccc(S(=O)(=O)N2CCCCC2)cc1C(=O)N(C)CC(=O)Nc1cccc(F)c1`, the inhibition is reported as 2.44% (inactive). For `CC1=C(C(=O)Nc2cc(C)ccn2)C(c2cnn(C)c2)C2=C(CC(c3ccccc3)CC2=O)N1` (stereo unspecified), the inhibition was -10.4% (inactive). With `Cc1nnc(SC(C)C(=O)Nc2ccc(S(=O)(=O)NC3CCCCC3)cc2)s1` (stereo unspecified) the inhibition was 7.56% (inactive). In the case of `O=C(N/N=C/c1ccc(Cl)cc1)c1nc2ccc([N+](=O)[O-])cc2c(=O)[nH]1`, the inhibition is reported as -8.55% (inactive). With `O=C(N/N=C/c1cccc(OC(=O)c2ccc([N+](=O)[O-])cc2)c1)c1cccnc1` the inhibition was -8.47% (inactive). In the case of `Cc1c(NC(=S)NC(=O)CCc2ccccc2)c(=O)n(-c2ccccc2)n1C`, the inhibition is reported as -12.9% (inactive). For `CCN(CC)c1ccc(NC(=O)c2ccc(Cl)nc2)cc1`, the inhibition was -15.1% (inactive). In the case of `COc1ccc(-c2nnc(-c3ccc4ccccc4c3)o2)cc1`, the inhibition is reported as -12.7% (inactive). In the case of `CCC(C)(C)NC(=O)c1cc([N+](=O)[O-])ccc1N1CCCCC1`, the inhibition is reported as 38.9% (active). `ONC(=Nc1ccccc1)c1ccccc1Cl` was tested, and the inhibition was -2.68% (inactive). With `CC1CCCCC1NCC(=O)Nc1ccccc1C(=O)Nc1ccccc1` (stereo unspecified) the inhibition was -4.86% (inactive). In the case of `C#CCOCCOCCOCCNc1nc(N2CCN(C(=O)[C@H](CO)n3cc([C@@H](N)C(C)C)nn3)CC2)nc(N2CCN(C(=O)[C@H](CCC(=O)O)n3cc([C@@H](N)[C@H](C)CC)nn3)CC2)n1`, the inhibition is reported as -4.25% (inactive). `Cc1ccc(C(c2sc3nc(C)nn3c2O)N2CCN(c3ccc(F)cc3)CC2)cc1` (stereo unspecified) was tested, and the inhibition was -4.54% (inactive). `O=C(CN1CCSCC1)N/N=C/c1ccc(F)cc1F` was tested, and the inhibition was -7.29% (inactive). `Cc1cc(C)cc(OCC(=O)NNC(=O)c2cc3ccccc3oc2=O)c1` was tested, and the inhibition was -2.78% (inactive). For `CCOC(=O)C(NC(=O)CC(C)C)(Nc1sc2c(c1C(N)=O)CCCC2)C(F)(F)F` (stereo unspecified), the inhibition was -4.91% (inactive). With `COc1ccc(OCC(=O)NN2Cc3ccccc3C2=N)cc1` the inhibition was 7.9% (inactive). `CSC1=N/C(=C\C=C\c2cccs2)C(=O)S1` was tested, and the inhibition was 93.4% (active). With `Cc1cc(Nc2ccc(Br)cc2F)n2ncnc2n1` the inhibition was -0.336% (inactive). In the case of `CCOc1cc(/C=C2\SC(N3CCCC(C)C3)=NC2=O)ccc1O` (stereo unspecified), the inhibition is reported as -6.66% (inactive). For `Cc1ccc2nc(SCC(=O)N3CCN(c4ccccc4)CC3)nc(=O)n2c1`, the inhibition was -4.06% (inactive). In the case of `O=C1C=C(c2cccc(Br)c2)C[C@@H](c2ccc(F)cc2)C1`, the inhibition is reported as 63.4% (active). In the case of `CCCCNC(=O)N1CCCC(N(C)CCc2ccc(OC)c(OC)c2)C1` (stereo unspecified), the inhibition is reported as -14.5% (inactive). For `Cc1ccc(CNS(=O)(=O)CCNC(=O)c2ccccc2)cc1`, the inhibition was 0.203% (inactive). For `CC(=O)c1ccccc1NC(=O)C1CC(=O)N(c2ccc3c(c2)OCCO3)C1` (stereo unspecified), the inhibition was 3.1% (inactive). `C/C=N/N(c1ccccc1)c1ccccc1` was tested, and the inhibition was -15.2% (inactive). `CCOC(=O)N1CCC(Nc2c(NCCCN3CCN(CC)CC3)c(=O)c2=O)CC1` was tested, and the inhibition was -6.72% (inactive). With `CC(OC(=O)CCc1nc(=O)c2ccccc2n1C)C(=O)NCc1ccc2c(c1)OCO2` (stereo unspecified) the inhibition was 11.9% (inactive). `CN1C(C(=O)NCc2ccco2)CC2Cn3c(nc4ccccc43)C21` (stereo unspecified) was tested, and the inhibition was -1.69% (inactive).

Reference: PubChem BioAssay AID488965 (Broad Institute, 2010)
